Compounds with a hit are over-represented: about 18% of the library has one in this group of screens.
VDR inh: vitamin D3 receptor (human) inhibition; P11473; VDR-SRC2-3 peptide fluorescence polarization, 2 h; Potency, µM, for the others: max response, negative = inhibition, hits mostly inhibitors; actives 0.93% (n = 400,000); AID 504847
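VDR–SRC2-3 interaction, FP format. Cmpds 23 nl via pintool, brief spin, 2 h ambient incubation.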
KAT2A inh: inhibitors of human GCN5L2 histone acetyltransferase; GCN5L2 HAT assay, ThioGlo1 CoA-SH fluorescence; Potency, µM (titrated, usually from 58.9 µM), without a hit: at the highest dose activity change, negative = inhibition, most hits filed as inhibitors; actives 0.21% (n = 390,000); AID 504327
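GCN5L2 (20nM final) in 50mM HEPES, 0.1mM EDTA pH 7.5, 0.01% Tween-20 was preincubated 15 min at room temperature with compound, then given ThioGlo1 (50uM), H3(1-25) peptide (75uM) and acetyl-CoA (70uM); CoA-thiol fluorescence (Ex340/Em540) was read at 0 and 20 min.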
PLK1 PBD inh: blocks phosphopeptide binding to human PLK1 polo-box domain; AID 720504; Potency, µM, inactives show max response, negative = inhibition, actives largely listed as inhibitors; actives 2.8% (n = 360,000); Plk1 PBD binding of FITC phosphopeptide, fluorescence polarization; also: series mostly up to about 57 µM; nearly all actives have a fitted effect of over 65% in size
DT40 TDP1 no CPT: qHTS for Inhibitors of human tyrosyl-DNA phosphodiesterase 1 (TDP1): qHTS in cells in absence of CPT; DT40 Tdp1-/- hTDP1 cells, no CPT, ATP luminescence, 48 h; Potency, µM (doses to about 46.2 µM), for inactives: top-dose activity change, negative = growth inhibition, hits mostly inhibitors; actives 15% (n = 420,000); also: nearly all actives have a fitted effect of over 55% in size
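Seeded 400 DT40-hTDP1 cells/well (vehicle DMSO, no 20 nM CPT); pinned compounds; ≥48 hr at 37 °C; CellTiter-Glo luminescence as viability measure.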
TDP1 cell CPT: growth inhibition of DT40 Tdp1-/-;hTDP1 cells with camptothecin (screen for TDP1 inhibitors); chicken DT40 Tdp1-/-;hTDP1 cells + 20 nM CPT, ATP luminescence, 48 h; Potency, µM (doses to about 46.2 µM), for the others: top-dose activity change, negative = growth inhibition, hits mostly inhibitors; actives 12% (n = 420,000); AID 686979; also: nearly all actives have a fitted effect of over 55% in size
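Chicken DT40 Tdp1-/- cells stably complemented with human TDP1 were seeded at 400 cells/well in medium containing 20 nM camptothecin, exposed to pin-transferred compounds, and grown at 37 °C for at least 48 hr. Viability was read as ATP luminescence.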
TDP1 inh: inhibitors of human tyrosyl-DNA phosphodiesterase TDP1. Potency, µM (top dose mostly 130 µM), for inactives: at the top dose activity change, negative = inhibition, hits mostly inhibitors. AID 485290. recombinant TDP1, AlphaScreen DNA substrate cleavage. actives 0.28% (n = 350,000); also: nearly all actives have a fitted effect of over 40% in size
Target sequence (Q9NUW8 whole entry, looked up): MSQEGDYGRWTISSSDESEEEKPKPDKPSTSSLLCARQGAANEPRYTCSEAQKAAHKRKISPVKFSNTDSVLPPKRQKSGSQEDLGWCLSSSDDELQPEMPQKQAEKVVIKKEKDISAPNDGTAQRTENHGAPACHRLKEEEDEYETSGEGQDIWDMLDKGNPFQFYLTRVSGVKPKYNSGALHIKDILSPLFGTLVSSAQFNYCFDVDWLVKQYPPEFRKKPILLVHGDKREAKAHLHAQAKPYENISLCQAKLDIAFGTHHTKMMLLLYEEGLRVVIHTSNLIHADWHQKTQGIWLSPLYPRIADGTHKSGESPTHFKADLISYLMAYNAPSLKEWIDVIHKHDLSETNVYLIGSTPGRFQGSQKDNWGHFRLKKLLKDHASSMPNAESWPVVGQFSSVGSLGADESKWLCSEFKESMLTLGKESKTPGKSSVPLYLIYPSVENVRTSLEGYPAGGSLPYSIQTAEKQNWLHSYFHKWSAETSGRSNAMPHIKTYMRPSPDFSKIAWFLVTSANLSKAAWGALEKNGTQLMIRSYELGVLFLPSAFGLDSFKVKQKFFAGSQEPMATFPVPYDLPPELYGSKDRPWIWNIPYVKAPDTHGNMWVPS
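Enzyme-compound mixtures sat 15 min at room temperature, followed by a 5 min reaction with 15 nM final substrate and 10 min with AlphaScreen beads. Recombinant human Tdp1 was used at 1 nM final.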
* hit, by the source's call; ? = inconclusive; / = no result shown; [ ] = another dose, or the depositor's remark. Calls follow the shape of the dose curve; as a rule, active = well fitted curve in the direction sought with a large enough effect; inconclusive = small, poorly fitted or top-dose-only effect, or another doubt; inactive = no such curve, though single readings can be large; an effect the other way counts as inactive or inconclusive. % is scaled to controls: 0 for no effect and ±100 for the full control effect; potency is read from the fitted curve at half-maximal effect.

SMILES	VDR inh	KAT2A inh	PLK1 PBD inh	DT40 TDP1 no CPT	TDP1 cell CPT	TDP1 inh
Cc1c(C(=O)NC2CCCc3ccccc32)cccc1[N+](=O)[O-] (stereo not drawn)	-10%	-4%	-8%	13µM*	?	/
Cc1cc(NC(=O)c2cc(Cl)ccc2Cl)ccc1-c1cc2ccccc2oc1=O	-28%	-3%	/	?	-20%	0%[12.3 µM]
CCOC(=O)c1c(NC(=O)c2cc(-c3cccc(OC)c3)on2)sc2c1CCCC2	79µM*	-21%	/	-13%	-5%	-5%
Cc1ccc(CN(CC2CCCO2)C(=O)CN2C(=O)C(C(C)C)Oc3ccccc32)o1 (stereo not drawn)	?	-6%	?	?	26µM*	6%
CCOC(=O)c1c(Oc2ccc(C(C)=O)cc2)nnc(-c2ccccc2)c1-c1ccccc1	22%	-16%	/	26µM*	21µM*	0%
CC(S)C(=O)NCC(=O)O (stereo not drawn)	1%	12%	/	-2%	?	/
Cc1cccc(NC(=O)CN2C(=O)S/C(=C\c3cc(C)n(C)c3C)C2=O)c1	-11%	-1%	-5%	18µM*	-22%	8%
O=C(Cn1nc([N+](=O)[O-])nc1Br)NC(c1ccccc1)c1ccccc1	3%	-9%	-9%	16µM*	21µM*	-5%
COc1cc(C(=O)NCC(=O)OCCN2C(=O)c3ccccc3C2=O)cc(OC)c1OC	-22%	-3%	-17%	5%	-12%	-4%
CC(=O)Nc1ccc(S(=O)(=O)N(Cc2ccccc2)Cc2ccccc2)cc1	-13%	-9%	/	16µM*	?	6%[2.28 µM]
O=C(NNC(=S)NC(=O)c1ccccc1[N+](=O)[O-])c1ccccc1Cl	-15%	0%	-7%	-29%	-2%	5%
Cc1cc(NC(=O)CSc2nc3[nH]c(=O)cc(O)c3s2)ccc1Br	-9%	-13%	-12%	9%	10%	1%
Cc1ccc2nc(NC(=O)CN(C)S(=O)(=O)c3cccc4nsnc34)sc2c1	-7%	-17%	-8%	2.9µM*	3.3µM*	-3%
CC(C)OC(=O)Nc1ccc2nc(-c3cscn3)[nH]c2c1	7%	-14%	/	1.2µM*	0.84µM*	/
CC1=C(CC/C(C)=N/NC(N)=S)C(C)(C)CCC1	?	-3%	?	3.2µM*	4µM*	-2%
C=CCn1c(Sc2ccccc2)nc2c1c(=O)[nH]c(=O)n2C	13%	-1%	-5%	-12%	-4%	0%
CCCOc1ccc(C2C(=O)N(C3CCCCC3)CC(=O)N2CCc2ccccc2)cc1OC (stereo not drawn)	22%	-6%	/	?	?	8%
COc1ccccc1CNS(=O)(=O)c1cc(C(=O)N(C)Cc2cccnc2)c(Cl)cc1Cl	-11%	/	-5%	?	?	/
COc1ccc(CCNC(=O)C(=O)NCC2OCCN2S(=O)(=O)c2cccs2)cc1 (stereo not drawn)	7%	-6%	-4%	-22%	-15%	1%
CCOC(=O)N1CCc2c(sc3c2c(=O)n(Cc2ccccc2)c(=O)n3Cc2c(F)cccc2Cl)C1	-7%	2%	/	18µM*	13µM*	4%
COc1cccc(N2CCN(C(=O)CCCn3c(=O)[nH]c4ccc(Br)cc4c3=O)CC2)c1	2%	-12%	/	6.5µM*	21µM*	12%
CCN(CC)C(=O)CSc1nc2sc3c(c2c(=O)n1CCCOC)CCC3	?	-6%	24µM*	?	?	/
COc1ccccc1C(=O)c1nc2ccccc2n1C	-3%	-2%	0%	8%	-16%	/
Cc1cccc(N2CCN(c3ncnc4onc(-c5ccc(F)cc5)c34)CC2C)c1 (stereo not drawn)	6%	-3%	/	15µM*	16µM*	-3%
NC(=O)c1cc([N+](=O)[O-])c(Cl)cc1NCc1ccccn1	-21%	-3%	-14%	26µM*	?	-3%
SMILES	VDR inh	KAT2A inh	PLK1 PBD inh	DT40 TDP1 no CPT	TDP1 cell CPT	TDP1 inh
CCCCn1c(CN2CCN(c3cccc(Cl)c3)CC2)nc2c1c(=O)[nH]c(=O)n2C	-1%	0%	-8%	3.3µM*	3.3µM*	-2%
CC(=O)N1CCn2c3c(c4cc(C)ccc42)CCCC31 (stereo not drawn)	-11%	-2%	-4%	-24%	-6%	8%
O=C1c2cccc3cccc(c23)C(=O)N1CCN1CCN(CC(O)COCc2ccc(Cl)cc2)CC1 (stereo not drawn)	2%	-9%	3%	15µM*	8.2µM*	3%
CCc1nc2c(OCc3ccc(Cl)cc3Cl)cccn2c1N(C)C(=O)C1CC1	/	/	-4%	?	?	/
CC(C)OC(=O)/C(=C/c1ccco1)c1ccccc1	-3%	-9%	-4%	-25%	0%	-3%
CCOC(=O)c1nnc(-c2ccc(C)cc2)nc1Sc1ccccc1Cl	?	-7%	-2%	16µM*	?	-12%
COc1cccc(C(=O)N(Cc2ccco2)c2ccccn2)c1	6%	-9%	/	?	?	4%
COc1ccc(CNC(=O)c2sc3nc4n(c(=O)c3c2C)CCCCC4)cc1	-9%	-7%	/	?	?	9%
OCC1OC(c2ccccc2)C=CC1Oc1ccc(C2CCCC2)cc1 (stereo not drawn)	/	/	/	/	/	7%[21 µM]
COC(=O)[C@@]1(Cc2ccc(OC)cc2)[C@H]2c3cc(C(=O)N(C)C)n(CCSCCO)c3C[C@H]2CN1C(=O)c1ccccc1	0%	-7%	-16%	-21%	-16%	-4%
COC(=O)c1ccc(NC(=O)CC2C(=O)N(c3cccc(OC)c3)C(=O)N2Cc2ccco2)cc1 (stereo not drawn)	0%	3%	/	?	16µM*	6%
C#CC(=O)N(c1cc(OC)ccc1OC)C(C(=O)NC1CCCC1)c1cccs1 (stereo not drawn)	?	?	?	2.1µM*	2.3µM*	0%
COc1ccc(NC(=O)N2CCN(S(C)(=O)=O)CC2)cc1	?	-19%	27µM*	?	23µM*	-3%
CCc1ccc(N/C(N)=N/c2nc(CSc3ccccn3)cc(=O)[nH]2)cc1	-4%	1%	0%	16µM*	15µM*	8%
COc1cc(-c2coc3c(C(=O)Nc4ccc(C(C)C)cc4)cccc23)ccc1O	/	/	-3%	21µM*	?	/
c1ccc2c(c1)[nH]c1c3ccccc3sc21	-1%	1%	0%	?	-24%	3%
COCCNC(=O)C1(C)CCCN(C(=O)CCc2ccccc2)C1 (stereo not drawn)	/	/	3%	-5%	-18%	/
CCc1nnc(NC(=O)CCNC(=O)c2ccco2)s1	-17%	1%	-14%	?	0%	/
COC(=O)c1ccc2c(=O)n(-c3ccc(OC)cc3)c(=S)[nH]c2c1	-15%	-2%	6%	-13%	-8%	11%
NC(=O)CSc1cn(Cc2cccc(F)c2)c2ccccc12	0%	4%	-9%	?	13µM*	5%
